Assay outcomes deposited in PubChem BioAssay by National Center for Advancing Translational Sciences (NCATS).
The entries come from a sample that favours hits as a whole.
APEX1 inh = qHTS Assay for Inhibitors of the Human Apurinic/apyrimidinic Endonuclease 1 (APE1). recombinant APE1, TAMRA/BHQ-2 abasic DNA cleavage fluorescence. DNA repair nuclease/redox regulator APEX1 (Homo sapiens), P27695. Potency, µM (doses to about 65.8 µM), inactives show top-dose activity change, negative = inhibition, usual class: inhibitors. AID 2517, 2012. 350,000 compounds, 0.35% hits;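 further: plate controls were vehicle for no effect and reference inhibitor for full effect; nearly all actives have a fitted effect of over 55% in size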
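Activity was derived from the fluorescence gain between first and third kinetic reads (60 s intervals, ex 525/em 598 nm) after 50 nM THF-abasic TAMRA/BHQ-2 duplex was added to 0.75 nM APE1 preincubated 15 min with compound.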
TDP1 inh = qHTS Assay for Inhibitors of Tyrosyl-DNA Phosphodiesterase (TDP1) | Tyrosyl-DNA phosphodiesterase 1 (Homo sapiens), Q9NUW8 | recombinant TDP1, AlphaScreen DNA substrate cleavage | Potency, µM (highest dose often 130 µM), for the others: at the top dose activity change, negative = inhibition, hits mostly inhibitors | 350,000 compounds, 0.28% hits | AID 485290, 2010; further: nearly all actives have a fitted effect of over 40% in size
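Tdp1 1 nM final; 15 min RT w/ cpd; substrate 15 nM, 5 min; beads 10 ug/ml, 10 min; AlphaScreen read. Neg ctrl: no enzyme.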
BLM helicase inh = qHTS Assay for Inhibitors of Bloom's syndrome helicase (BLM); Potency, µM (highest dose often 56.1 µM), for the others: top-dose activity change, negative = inhibition, usual class: inhibitors; recombinant BLM DNA unwinding, fluorescence dequenching; RecQ-like DNA helicase BLM (Homo sapiens), P54132; 350,000 compounds, 0.2% hits;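 further: plate controls were vehicle for no effect and no enzyme for full effect; nearly all actives have a fitted effect of over 35% in size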
RECQ1 inh = qHTS Assay for Inhibitors of RecQ-Like Dna Helicase 1 (RECQ1); AID 2549, 2010; RECQ1 DNA unwinding, red fluorescence kinetic read; 240,000 compounds, 0.54% hits; Potency, µM (series often up to 57.3 µM), without a hit: top-dose activity, negative = inhibition, actives largely listed as inhibitors; ATP-dependent DNA helicase Q1 (Homo sapiens), P46063;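 further: plate controls were vehicle for no effect and no enzyme for full effect; nearly all actives have a fitted effect of over 30% in size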
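50 nM RECQ1T1 preincubated 15 min with compound in Tris pH 8.0 buffer with MgCl2, DTT, Tween-20 and 2.5 ug/ml poly(dI-dC); started with 200 nM TAMRA/BHQ-2 forked duplex and 2 mM ATP. Unwinding read as fluorescence (525/598 nm), two reads 2 h apart.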
KDM4E inh = qHTS Assay for Inhibitors of Human Jumonji Domain Containing 2E (JMJD2E); Lysine-specific demethylase 4E (Homo sapiens), B2RXH2; 230,000 compounds, 1.6% hits; JMJD2E catalytic domain, FDH-coupled NADH fluorescence (FDH is formaldehyde dehydrogenase); Potency, µM (series often up to 57.1 µM), for the others: at the top dose activity change, negative = inhibition, hits mostly inhibitors; active means well fitted inhibition curve with a large enough effect, not every such curve was filed as active; inconclusive means small, poorly fitted or top-dose-only effect, or another doubt; inactive means no such curve, though single readings can be large or run the other way;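 further: 0% = wells with enzyme and -100% = buffer wells without enzyme; nearly all actives have a fitted effect of over 50% in size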
L3MBTL1 block = qHTS Assay for the Inhibitors of L3MBTL1 | Potency, µM (titrated, usually from 57.1 µM), for inactives: at the top dose activity, negative = inhibition, most hits filed as inhibitors | AlphaScreen L3MBTL1–H3K9me1 peptide binding | AID 485360, 2010 | Lethal(3)malignant brain tumor-like protein 1 (Homo sapiens), Q9Y468 | 230,000 compounds, 0.66% hits; further: nearly all actives have a fitted effect of over 60% in size
Target sequence (Q9Y468 whole entry, looked up): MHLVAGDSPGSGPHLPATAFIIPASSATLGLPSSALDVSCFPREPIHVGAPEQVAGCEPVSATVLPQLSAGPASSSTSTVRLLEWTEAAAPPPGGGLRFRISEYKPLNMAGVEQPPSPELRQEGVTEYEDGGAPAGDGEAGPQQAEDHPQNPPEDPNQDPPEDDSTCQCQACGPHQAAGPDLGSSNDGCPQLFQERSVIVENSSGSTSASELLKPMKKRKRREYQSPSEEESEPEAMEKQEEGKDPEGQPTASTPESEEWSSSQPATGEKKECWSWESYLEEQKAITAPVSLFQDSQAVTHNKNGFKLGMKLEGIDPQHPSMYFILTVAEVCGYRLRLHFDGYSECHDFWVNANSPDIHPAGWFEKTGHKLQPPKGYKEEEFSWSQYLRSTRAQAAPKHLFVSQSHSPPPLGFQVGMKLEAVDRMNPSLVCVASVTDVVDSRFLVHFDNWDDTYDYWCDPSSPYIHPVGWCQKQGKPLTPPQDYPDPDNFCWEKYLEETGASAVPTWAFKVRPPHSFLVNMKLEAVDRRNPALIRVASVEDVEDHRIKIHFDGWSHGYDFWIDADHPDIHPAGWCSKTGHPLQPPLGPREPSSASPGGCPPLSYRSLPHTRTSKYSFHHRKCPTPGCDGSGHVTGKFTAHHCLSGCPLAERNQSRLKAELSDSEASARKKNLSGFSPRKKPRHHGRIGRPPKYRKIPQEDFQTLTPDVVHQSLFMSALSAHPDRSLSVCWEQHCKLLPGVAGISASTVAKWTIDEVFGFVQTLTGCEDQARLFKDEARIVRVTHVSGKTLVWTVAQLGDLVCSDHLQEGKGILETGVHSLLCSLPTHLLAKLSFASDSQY
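AlphaScreen assay: L3MBTL1 (50 nM final) was preincubated 30 min at room temperature with biotinylated H3(1-15)K9me1 peptide (75 nM final), then 30 min with library compounds; streptavidin donor and nickel chelate acceptor beads (10 ug/mL final) added, 30 min dark.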
* = called active by the depositor; i = inactive; ? = inconclusive; / = no result shown; [ ] = remark or other dose. Unless noted, the call rests on the fitted dose curve; in most records, active means well fitted curve in the direction sought with a large enough effect; inconclusive means small, poorly fitted or top-dose-only effect, or another doubt; inactive means no such curve, though single readings can be large; an effect the other way counts as inactive or inconclusive. Unless noted, on the % scale 0 is the no-effect control and ±100 the full control effect; potency means the concentration at half of the fitted maximal effect.

SMILES	APEX1 inh	TDP1 inh	BLM helicase inh	RECQ1 inh	KDM4E inh	L3MBTL1 block
Cc1ccc(C(=O)Nc2cccc(C(=O)NCc3ccco3)c2)cc1	-4%	2%	-5%	-4%	-12%	-2%
C/C(=N/O)c1ccccn1	-7%	6%	-1%	-18%	18µM*	5%
Cc1ccc(NS(=O)(=O)c2cc3c(cc2-c2ccccc2)NC(=O)CO3)cc1C	/	0%	/	/	/	/
CC1=C(C(=O)Nc2ccccc2)C(c2ccc(Cl)cc2)n2c(s/c(=C/c3cccc(OCC(=O)O)c3)c2=O)=N1 (stereo not given)	8%	0%	-23%	4%	-2%	?
O=C1CCc2c(ccc3ccccc23)O1	-3%	4%	-8%	-6%	/	/
O=C(N/N=C/c1ccccc1Cl)c1ccncc1	-5%	2%	1%	/	/	9%
COCCNC(=O)c1noc2c1CCc1cc(OC)ccc1-2	2%	1%	3%	13%	-8%	2%
COc1ccc(-c2ccc(CCC(=O)O)n2CC(=O)Nc2cccc(Cl)c2C)cc1	/	9%	-2%	/	/	/
Cc1nn(-c2ccc(F)cc2)c(Cl)c1/C=N/NC(=O)c1cccs1	5%	79µM*	-9%	-10%	-3%	10%
COc1cccc(/C=N/NC(=O)c2cc3cc([N+](=O)[O-])ccc3s2)c1O	2µM*	1%	16µM*	-20%	?	?
CCCCCn1ncc2c3sc(C)cc3n(C)c2c1=O	/	-8%	/	/	/	/
CCOc1ccc(NCC2CCOC(C)(C)C2)cc1 (stereo not given)	?	3%	4%	-3%	20µM*	-8%
CC(C)[C@H](NC(=O)[C@@H](Cc1c[nH]c2ccccc12)NC(=O)[C@H](Cc1ccc(O)cc1)NC(=O)[C@@H](N)CC(=O)O)C(=O)N[C@H](Cc1c[nH]c2ccccc12)C(=O)N[C@H](Cc1c[nH]c2ccccc12)C(=O)N[C@@H](CCCCN)C(N)=O	15%	10%	-12%	20µM*	/	/
Cc1ccc(-n2nc3c(N4CCC(C(=O)NCc5cccc(F)c5)CC4)nnc(C)c3c2C)cc1	-1%	40µM*	5%	/	/	/
O=C1NC(=O)/C(=C/c2cccn2-c2ccc(P(=O)(O)O)cc2)N1	40%	/	/	/	/	/
COc1ccc(CCNCC(=O)N2C(C)CCCC2C)cc1OC (stereo not given)	-1%	0%	-5%	-15%	32µM*	3%
Cc1cccc(/N=C/c2c(O)cc(C)oc2=O)n1	-4%	?	-3%	28µM*	?	?
CCC(=O)Nc1sccc1C(=O)OC	-3%	7%	0%	0%	9%	0%
COc1ccc([N+](=O)[O-])cc1NC(=O)Nc1ccc(OC)c(OC)c1	3%	5%	32µM*	i	-2%	25%[11.4 µM]
Cc1ccc2c(c1)C(c1ccccc1)N(C(=O)c1ccccc1F)CC(=O)N2 (stereo not given)	/	-6%	-3%	/	/	/
CN(C)c1ccc2c(-c3ccccc3)c3ccc(=[N+](C)C)cc-3oc2c1	28µM*	21%	28µM*	28µM*	/	/
O=C(Nc1nccs1)c1cc(-c2ccco2)nc2ccccc12	?	-2%	-27%	-19%	?	14µM*
Cc1ccccc1C(=O)Nc1ccc2c(C#N)c3nc4ccccc4nc3n2c1	?	11%	?	32µM*	?	?
COc1ccccc1CNC(=O)c1c[nH]c2ccc(S(=O)(=O)Nc3cc(C)cc(C)c3)cc2c1=O	/	0%	-7%	/	/	/
CC(C)CCNC(=O)c1cccc(Nc2nc3ccccc3n3nnnc23)c1	/	0%	2%	/	/	/
SMILES	APEX1 inh	TDP1 inh	BLM helicase inh	RECQ1 inh	KDM4E inh	L3MBTL1 block
CCS(=O)(=O)c1ccc(N=Nc2ccc(O)c3ncccc23)c(OC)c1	9%	7%	-5%	2%	14µM*	/
COc1ccccc1-c1cc(-n2ccnc2)ncn1	1%	/	2%	-11%	/	/
CN(C)CCn1c(=O)n(Cc2ccco2)c(=O)c2c3c(sc21)CCCCC3	-1%	6%	0%	-10%	0%	-10%
COc1ccccc1/C=C/c1nc(C#N)c(N2CCCCCC2)o1	/	2%	-4%	/	/	/
Oc1ccc(NCc2ccccc2OCc2ccccc2)cc1	?	8%	?	-5%	11µM*	?
O=c1oc2ccccc2nc1/C=C(O)/C=C\c1ccccc1	2%	6%	-3%	-10%	20µM*	-9%
NC(=NCc1ccc(Cl)c(Cl)c1)NC(=O)c1nc(Cl)c(N)nc1N	11%	11%[56.1 µM]	/	67%	?	/
Cc1nnc(NC(=O)c2cc(-c3ccco3)nc3ccccc23)s1	-71%	-9%	/	/	/	6.3µM*
CSC1=NS(=O)(=O)c2c(C)nn(C)c2S1	-2%	9%	-8%	-6%	3.5µM*	0%
CCOC(=O)C1=C(CSc2nc(-c3ccccc3)ccc2C#N)OC(N)=C(C#N)C1c1ccc(OC)cc1 (stereo not given)	-9%	3%	-13%	10µM*	57%	-4%
Cc1ccc(/C=C(\CCC(=O)O)c2nc3ccccc3s2)cc1[N+](=O)[O-]	2%	6%	-4%	-4%	9%	0%
COc1ccc(-n2cnc3c(c2=N)C(c2cccc(OC)c2)c2c(ccc4ccccc24)O3)cc1 (stereo not given)	/	7%	/	/	/	/
COc1cccc(/C=N/NC(=O)c2cnccn2)c1O	-1%	/	2%	-1%	11µM*	?
Cc1cc(O)c(Sc2ncn[nH]2)cc1NS(=O)(=O)c1ccc(Cl)cc1	46%	0%	/	/	/	-8%
CCOC(=O)/C=C(\C)Sc1cc(O)c2ccccc2c1O	?	10%	?	-21%	3.5µM*	?
COc1ccc(CCNCC(=O)Nc2ccc(C)c(S(=O)(=O)N(C)C)c2)cc1OC	3%	79µM*	5%	-13%	?	-12%
NNc1nc2c(Cl)c(Cl)ccc2s1	3.2µM*	?	-27%	-27%	-14%	-3%
